We go through 21 compounds from PubChem BioAssay (NCATS).

Structures are written as SMILES. Inconclusive results are not listed. Values without a mark were called inactive. Activity calls are given as the source filed them. Calls follow the shape of the dose curve; as a rule, active = well fitted curve in the direction sought with a large enough effect; inconclusive = small, poorly fitted or top-dose-only effect, or another doubt; inactive = no such curve, though single readings can be large; an effect the other way counts as inactive or inconclusive.

Test [1] concerns the target Rap guanine nucleotide exchange factor 3 (Homo sapiens) (UniProt O95398). Put plainly: Confirmatory qHTS for antagonist of cAMP-regulated guanine nucleotide exchange factor 3 (EPAC1) (AID 1645880). Also: nearly all actives have a fitted effect of over 55% in size. Also: potency is read from the fitted curve at half-maximal effect.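 As to activity, negative = inhibition: plate controls were DMSO only for no effect and full effect of the ATA control for full effect.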 The settings on record: EPAC1 Rap1B-BODIPY-GDP exchange, fluorescence; activity, negative = inhibition: at 115 µM (top of the series). In outline:
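Released BODIPY-GDP fluoresces less than Rap1-bound BODIPY-GDP; the signal is followed at 480/540 nm at 5-min intervals over 30 min, after 5 min at room temperature. Reactions contain 100 nM EPAC1, 250 nM RAP1B-BODIPY-GDP and 50 uM GDP; results are normalized to ATA and DMSO.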
For orientation: Quantitative high-throughput screening tests each substance at several concentrations.

Test [2] shares this target. Kind of test: Confirmatory qHTS for agonist of cAMP-regulated guanine nucleotide exchange factor 3 (EPAC1) (AID 1645881). Also: nearly all actives have a fitted effect of over 75% in size. Also: potency is read from the fitted curve at half-maximal effect.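 As to activation: EPAC1 catalysed release of BODIPY-GDP from Rap1B seen as fluorescence loss; 100% = effect of cAMP agonist control.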 The settings on record: EPAC1 Rap1B BODIPY-GDP exchange fluorescence; series mostly up to 154 µM.
Test [3] deals with Rap guanine nucleotide exchange factor 4 (Homo sapiens) (UniProt Q8WZA2). Kind of test: Confirmatory qHTS for agonist of cAMP-regulated guanine nucleotide exchange factor 4 (EPAC2) (AID 1645884).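 Also: nucleotide exchange releases bodipy-GDP from Rap1 and this lowers its fluorescence; % is scaled to controls: 0 for no effect and ±100 for the full control effect; nearly all actives have a fitted effect of over 65% in size.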 The settings on record: EPAC2 GEF activity, Rap1B-BODIPY-GDP fluorescence; series mostly up to 154 µM.
Rap guanine nucleotide exchange factor 4 (Homo sapiens), sequence (Q8WZA2 whole entry, looked up): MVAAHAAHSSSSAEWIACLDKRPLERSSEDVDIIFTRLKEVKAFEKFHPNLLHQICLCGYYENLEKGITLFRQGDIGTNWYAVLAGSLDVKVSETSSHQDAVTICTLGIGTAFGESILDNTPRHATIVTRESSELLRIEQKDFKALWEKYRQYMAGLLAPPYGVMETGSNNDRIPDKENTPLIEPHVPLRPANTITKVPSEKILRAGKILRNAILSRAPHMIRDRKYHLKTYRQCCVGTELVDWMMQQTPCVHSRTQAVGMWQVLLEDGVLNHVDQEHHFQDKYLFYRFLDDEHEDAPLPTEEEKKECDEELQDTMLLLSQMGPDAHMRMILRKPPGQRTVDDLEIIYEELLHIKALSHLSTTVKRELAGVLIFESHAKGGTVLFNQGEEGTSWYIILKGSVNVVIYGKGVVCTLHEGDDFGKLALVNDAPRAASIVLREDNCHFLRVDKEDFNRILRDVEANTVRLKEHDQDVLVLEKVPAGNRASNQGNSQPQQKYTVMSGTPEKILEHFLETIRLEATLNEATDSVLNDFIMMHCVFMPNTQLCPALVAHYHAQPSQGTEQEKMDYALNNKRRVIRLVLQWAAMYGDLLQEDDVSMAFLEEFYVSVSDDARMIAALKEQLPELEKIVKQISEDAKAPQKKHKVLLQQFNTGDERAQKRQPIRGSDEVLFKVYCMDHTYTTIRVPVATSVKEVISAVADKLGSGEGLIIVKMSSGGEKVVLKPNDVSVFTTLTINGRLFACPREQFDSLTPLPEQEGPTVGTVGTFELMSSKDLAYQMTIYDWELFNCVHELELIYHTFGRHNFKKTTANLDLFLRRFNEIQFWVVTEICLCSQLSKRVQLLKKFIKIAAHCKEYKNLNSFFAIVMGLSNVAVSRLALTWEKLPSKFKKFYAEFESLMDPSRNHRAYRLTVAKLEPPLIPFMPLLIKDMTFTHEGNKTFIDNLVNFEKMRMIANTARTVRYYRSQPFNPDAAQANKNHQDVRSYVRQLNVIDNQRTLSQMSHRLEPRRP
The target is the same in test [4]. Put plainly: Confirmatory qHTS for antagonist of cAMP-regulated guanine nucleotide exchange factor 4 (EPAC2) (AID 1645885). Also: nearly all actives have a fitted effect of over 25% in size. Also: potency is read from the fitted curve at half-maximal effect. As to activity change, negative = inhibition: % is scaled to controls: 0 for no effect and ±100 for the full control effect. The settings on record: EPAC2 Rap1B-BODIPY-GDP exchange fluorescence, biochemical; series mostly up to 12.7 µM.
The target in test [5] is Rap guanine nucleotide exchange factor 3 (Homo sapiens) (UniProt O95398). Kind of test: Counterscreen qHTS for antagonist of cAMP-regulated guanine nucleotide exchange factor 3 (EPAC1) (AID 1645888). Also: % of control where 0% means no effect. The settings on record: Rap1B-BODIPY-GDP nucleotide exchange, fluorescence; series mostly up to 154 µM. In outline: (§1)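 Measured: fluorescence of BODIPY-GDP bound to Rap1B, which falls as exchange proceeds. Conditions include 50 uM competing GDP, 5 and 30 min reads, and a later cAMP challenge for antagonist detection.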
Rap guanine nucleotide exchange factor 3 (Homo sapiens), sequence (O95398 whole entry, looked up): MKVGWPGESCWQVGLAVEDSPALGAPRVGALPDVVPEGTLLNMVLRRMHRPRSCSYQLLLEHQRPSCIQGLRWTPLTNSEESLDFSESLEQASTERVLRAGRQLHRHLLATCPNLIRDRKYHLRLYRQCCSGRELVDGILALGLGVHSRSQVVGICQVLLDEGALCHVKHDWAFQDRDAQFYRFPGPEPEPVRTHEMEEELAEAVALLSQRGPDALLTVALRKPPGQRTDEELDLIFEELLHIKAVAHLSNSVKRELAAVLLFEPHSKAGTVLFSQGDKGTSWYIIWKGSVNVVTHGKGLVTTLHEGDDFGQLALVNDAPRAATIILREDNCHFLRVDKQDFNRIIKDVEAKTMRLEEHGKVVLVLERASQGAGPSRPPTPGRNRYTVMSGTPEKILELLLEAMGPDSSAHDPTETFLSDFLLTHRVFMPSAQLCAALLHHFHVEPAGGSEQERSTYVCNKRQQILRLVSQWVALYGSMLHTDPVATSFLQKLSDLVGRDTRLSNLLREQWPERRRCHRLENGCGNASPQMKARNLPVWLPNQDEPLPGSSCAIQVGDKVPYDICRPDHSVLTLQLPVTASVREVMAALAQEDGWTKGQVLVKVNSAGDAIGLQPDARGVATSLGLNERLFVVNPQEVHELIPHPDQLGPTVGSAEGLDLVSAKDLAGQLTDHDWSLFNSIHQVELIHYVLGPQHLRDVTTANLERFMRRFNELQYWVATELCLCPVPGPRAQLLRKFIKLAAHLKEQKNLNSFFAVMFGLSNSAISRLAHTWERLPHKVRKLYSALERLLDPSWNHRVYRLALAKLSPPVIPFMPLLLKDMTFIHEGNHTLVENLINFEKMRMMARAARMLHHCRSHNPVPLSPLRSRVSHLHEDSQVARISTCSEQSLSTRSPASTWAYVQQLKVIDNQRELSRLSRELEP

Test [6] shares this target. Kind of test: Counterscreen qHTS for agonist of cAMP-regulated guanine nucleotide exchange factor 3 (EPAC1) (AID 1645889). Also: % of control where 0% means no effect; nearly all actives have a fitted effect of over 40% in size. Conditions: EPAC1 Rap1B-BODIPY-GDP exchange, fluorescence; series mostly up to 154 µM. Summed up:
as §1

As for `O=C1/C(=C\c2ccc(O)c(O)c2)C(c2ccccc2)=NN1c1ccccc1`, the Potency in test [1] is 16.9 µM (active). Besides, the Potency entry in test [2], in test [3], in test [4], in test [5] and in test [6] was “inactive” each time.
Regarding `O=C(CSc1nc2ccsc2c(=O)n1CC1CCC(C(=O)O)CC1)c1ccc(Cl)cc1` (stereo unspecified), the Potency in test [1] is 47.8 µM (active). The Potency entry in test [2], in test [3], in test [4], in test [5] and in test [6] was “inactive” in each case.
Consider `CCOC(=O)C1=CCN(S(=O)(=O)c2ccc(C)cc2)C1c1cccc(Cl)c1` (stereo unspecified), for which the Potency entry in test [1], in test [2], in test [3], in test [4], in test [5] and in test [6] was “inactive” in each case.
As for `CCCSc1nc(C)cc(C)c1S(=O)(=O)c1ccccc1C`, the Potency entry in test [1], in test [2], in test [3], in test [4], in test [5] and in test [6] was “inactive” each time.
Take `O=C(CSC1=NCCS1)N1N=C(c2cccs2)CC1c1ccc(F)cc1` (stereo unspecified): the Potency entry in test [1], in test [2] and in test [4] was “inactive” throughout. In addition, the activation was 6.13% [at 17.1 µM, percent relative to cAMP agonist control] in test [3] and 21.2% [at 30.8 µM] in test [6]. In addition, the activity change, negative = inhibition in test [5] is 4.6% [at 30.8 µM].
As to `O=C(CNC(=O)c1sc2ccccc2c1Cl)NCc1cccc(C(F)(F)F)c1`, the Potency result in test [1], in test [2], in test [3], in test [4], in test [5] and in test [6] was “inactive” each time.
As to `Cc1onc(-c2c(Cl)cccc2Cl)c1COC(=O)c1ccc(Cl)cc1`, the Potency entry in test [1], in test [2], in test [3], in test [4], in test [5] and in test [6] was “inactive” each time.
In the case of `COc1ccc(S(=O)(=O)N2CCCCC2)cc1C(C)C`, the Potency result in test [1], in test [2], in test [3], in test [5] and in test [6] was “inactive” throughout. In test [4], the Potency was 8.49 µM (active).
Consider `CC(OC(=O)/C(C#N)=C/c1ccc(N(C)C)cc1)C(=O)N(C)c1ccccc1` (stereo unspecified), for which the Potency result in test [1] and in test [4] was “inactive” throughout. Also, the Potency in test [2] is 50.1 µM (active). Also, the activation was 3.03% [at 17.1 µM, percent relative to cAMP agonist control] in test [3] and 20.3% [at 30.8 µM] in test [6]. The activity change, negative = inhibition in test [5] was -2.82% [at 30.8 µM].
For the compound `O=C1C2CCCN2C(c2ccccc2F)N1c1cccc(Cl)c1` (stereo unspecified), the Potency entry in test [1], in test [2] and in test [4] was “inactive” throughout. Besides, the activation in test [3] is 0.711% [at 17.1 µM, percent relative to cAMP agonist control]; in test [6], 9.98% [at 30.8 µM]. Besides, the activity change, negative = inhibition in test [5] is -15.2% [at 30.8 µM].
In the case of `CC1CCC/C(=C\Nc2ccc(O)cc2)C1=O` (stereo unspecified), the Potency entry in test [1], in test [2] and in test [4] was “inactive” throughout. Also, the activation in test [3] is 6.29% [at 17.1 µM, percent relative to cAMP agonist control]; in test [6], 3.58% [at 30.8 µM]. Besides, the activity change, negative = inhibition in test [5] was -12.6% [at 30.8 µM].
As to `COc1cccc(OC)c1C(=O)NC(=S)NNC(=O)[C@H]1C[C@@H]1c1ccccc1`, the Potency result in test [1], in test [2], in test [3], in test [4], in test [5] and in test [6] was “inactive” each time.
With `O=C1COc2ccc(C(=O)COC(=O)c3ccc([N+](=O)[O-])cc3Cl)cc2N1`, the Potency result in test [1], in test [2], in test [3], in test [4], in test [5] and in test [6] was “inactive” each time.
`COc1ccc(C(=O)Nc2cccc(/C=C(/CCC(=O)O)c3nc4ccccc4s3)c2)cc1`: the Potency in test [1] is 15.1 µM (active). In addition, the Potency entry in test [2], in test [3], in test [4], in test [5] and in test [6] was “inactive” each time.
Take `O=C(O)C1CC(=O)N(c2ccc(OCc3c(F)cccc3Cl)cc2)C1` (stereo unspecified): the Potency entry in test [1], in test [2], in test [3], in test [4], in test [5] and in test [6] was “inactive” throughout.
Take `COc1cc2c(c(OC)c1OC)C(c1ccc3c(c1)OCO3)CC(=O)O2` (stereo unspecified): the Potency result in test [1], in test [2] and in test [4] was “inactive” in each case. Further, the activation in test [3] was 4.62% [at 17.1 µM, percent relative to cAMP agonist control]; in test [6], 18.7% [at 30.8 µM]. Also, the activity change, negative = inhibition in test [5] is -9.71% [at 30.8 µM].
Consider `CC(=O)Nc1ccc(S(=O)(=O)Nc2nc(-c3ccc(C(C)(C)C)cc3)cs2)cc1`, for which the Potency in test [1] was 44.7 µM (active). The Potency entry in test [2] and in test [4] was “inactive” throughout. Moreover, the activation in test [3] was 0% [at 17.1 µM, percent relative to cAMP agonist control]; in test [6], 8.98% [at 30.8 µM]. The activity change, negative = inhibition in test [5] was -15.7% [at 30.8 µM].
As for `COc1ccc(Cl)cc1NC(=O)CN1CCc2ccccc21`, the Potency entry in test [1], in test [2] and in test [4] was “inactive” in each case. The activation in test [3] was 2.78% [at 17.1 µM, percent relative to cAMP agonist control]; in test [6] it was 14.8% [at 30.8 µM]. Also, in test [5], the activity change, negative = inhibition is -6.37% [at 30.8 µM].
Consider `O=C(O)CCn1cc(C2CC(c3ccccc3)=NN2c2ccccc2)c(-c2ccccc2)n1` (stereo unspecified), for which the Potency result in test [1], in test [2], in test [3], in test [4], in test [5] and in test [6] was “inactive” each time.
Turning to `CC(C)(C)N(NC(=O)Nc1ccc(F)cc1)C(=O)c1ccccc1`, the Potency entry in test [1], in test [2] and in test [4] was “inactive” each time. Besides, the activation in test [3] is 0.121% [at 17.1 µM, percent relative to cAMP agonist control]; in test [6], 0.382% [at 30.8 µM]. Moreover, in test [5], the activity change, negative = inhibition is -14.2% [at 30.8 µM].
For `COC(=O)CCNC(=O)NC(CCC(C)C)c1c(-n2cccc2)sc2c1CCN(C)C2` (stereo unspecified), the Potency result in test [1], in test [2], in test [3], in test [4], in test [5] and in test [6] was “inactive” in each case.
